Results taken from article PMC7862700, “An all-to-all approach to the identification of sequence-specific readers for epigenetic DNA modifications on cytosine”.

What was measured:
Assay in all cases: DAPPL (digital affinity profiling via proximity ligation, sequencing); 10 mM Tris-HCl pH 7.5, 50 mM NaCl, 1 mM DTT, 4% glycerol, room temperature, 30 min; GST-TFs on glutathione beads, 16-mer random dsDNA library, 0.1% formaldehyde crosslink after washing; high values mean tight binding
FLI1 = target: T1, FLI1 (Homo sapiens, UniProt Q01543 1-452); settings: protein: recombinant; tags: N-terminal GST; dsDNA, one strand shown
T1 sequence: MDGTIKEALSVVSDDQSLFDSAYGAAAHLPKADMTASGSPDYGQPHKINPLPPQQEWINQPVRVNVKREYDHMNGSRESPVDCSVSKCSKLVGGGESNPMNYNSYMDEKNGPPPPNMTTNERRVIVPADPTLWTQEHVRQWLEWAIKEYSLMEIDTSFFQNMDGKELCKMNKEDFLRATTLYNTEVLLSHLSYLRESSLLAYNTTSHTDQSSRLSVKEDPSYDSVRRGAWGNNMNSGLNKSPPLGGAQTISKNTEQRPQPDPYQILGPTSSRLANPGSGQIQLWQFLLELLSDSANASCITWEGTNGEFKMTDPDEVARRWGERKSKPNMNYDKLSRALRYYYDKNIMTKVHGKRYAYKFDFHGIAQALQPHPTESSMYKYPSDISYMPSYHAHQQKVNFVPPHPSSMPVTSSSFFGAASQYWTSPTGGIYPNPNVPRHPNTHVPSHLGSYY
Outline: (§1)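 Human transcription factors carrying a GST fusion were produced in yeast, bound to glutathione beads, tagged with DNA barcodes and pooled together with a tag-only sample. Each pool was held with 200 nmole of a random double-stranded 16-mer DNA library in Tris/NaCl/DTT/glycerol buffer for 30 min at room temperature, then washed, crosslinked in 0.1% formaldehyde, proximity-ligated with BsaI/T4 ligase (1 h, 37 °C), PCR-amplified and sequenced on an Illumina NextSeq500. Binding signal is the read frequency of each hexamer for a given factor divided by its frequency in the tag-only sample.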

ELK1 = target: T2, ELK1 (Homo sapiens, UniProt P19419 1-428); settings: protein: recombinant; tags: N-terminal GST; dsDNA, one strand shown
T2 sequence: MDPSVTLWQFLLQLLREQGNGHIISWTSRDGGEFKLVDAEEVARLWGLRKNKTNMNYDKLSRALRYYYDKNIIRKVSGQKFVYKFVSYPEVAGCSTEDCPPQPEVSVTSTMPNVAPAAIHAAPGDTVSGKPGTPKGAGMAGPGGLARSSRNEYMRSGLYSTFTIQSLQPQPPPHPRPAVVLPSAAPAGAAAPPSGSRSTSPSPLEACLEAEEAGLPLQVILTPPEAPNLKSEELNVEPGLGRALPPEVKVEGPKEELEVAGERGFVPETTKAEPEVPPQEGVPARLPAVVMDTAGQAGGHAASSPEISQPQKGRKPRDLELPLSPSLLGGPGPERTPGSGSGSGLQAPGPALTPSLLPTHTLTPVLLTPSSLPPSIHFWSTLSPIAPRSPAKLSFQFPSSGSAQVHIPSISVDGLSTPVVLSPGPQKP
Outline: as §1

GABPA = target: T3, GABPA (Homo sapiens, UniProt Q06546 1-454); settings: protein: recombinant; tags: N-terminal GST; dsDNA, one strand shown
T3 sequence: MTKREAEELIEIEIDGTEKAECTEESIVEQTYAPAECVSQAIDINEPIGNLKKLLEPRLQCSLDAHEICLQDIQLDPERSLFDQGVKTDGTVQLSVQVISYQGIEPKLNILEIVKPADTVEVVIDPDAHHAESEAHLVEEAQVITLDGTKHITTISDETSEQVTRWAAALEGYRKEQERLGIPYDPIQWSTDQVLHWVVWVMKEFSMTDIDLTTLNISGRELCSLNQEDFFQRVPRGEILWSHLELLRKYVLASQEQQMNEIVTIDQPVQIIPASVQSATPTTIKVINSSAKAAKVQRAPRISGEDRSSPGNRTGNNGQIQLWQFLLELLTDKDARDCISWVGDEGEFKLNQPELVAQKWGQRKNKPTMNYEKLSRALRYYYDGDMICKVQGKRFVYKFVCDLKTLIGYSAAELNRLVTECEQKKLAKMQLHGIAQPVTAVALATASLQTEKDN
Outline: as §1

ERG = target: T4, ERG (Homo sapiens, UniProt P11308 1-479); settings: protein: recombinant; tags: N-terminal GST; dsDNA, one strand shown
T4 sequence: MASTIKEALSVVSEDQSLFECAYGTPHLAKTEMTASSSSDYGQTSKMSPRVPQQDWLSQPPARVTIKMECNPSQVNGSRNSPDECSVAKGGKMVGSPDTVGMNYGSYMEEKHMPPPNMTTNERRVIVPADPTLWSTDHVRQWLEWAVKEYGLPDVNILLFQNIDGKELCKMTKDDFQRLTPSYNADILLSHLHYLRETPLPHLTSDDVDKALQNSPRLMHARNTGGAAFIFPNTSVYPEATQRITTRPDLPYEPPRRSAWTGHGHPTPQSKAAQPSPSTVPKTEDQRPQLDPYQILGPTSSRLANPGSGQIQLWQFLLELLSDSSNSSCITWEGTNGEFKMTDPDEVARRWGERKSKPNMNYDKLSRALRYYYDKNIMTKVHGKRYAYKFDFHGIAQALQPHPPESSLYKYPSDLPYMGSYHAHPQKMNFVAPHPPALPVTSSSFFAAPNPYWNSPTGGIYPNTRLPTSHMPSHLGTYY
Outline: as §1

ELF1 = ELF1 (Homo sapiens, UniProt P32519 1-619); settings: protein: recombinant; tags: N-terminal GST; dsDNA, one strand shown
Outline: as §1

EHF = target: T5, EHF (Homo sapiens, UniProt Q9NZC4 1-300); settings: protein: recombinant; tags: N-terminal GST; dsDNA, one strand shown
T5 sequence: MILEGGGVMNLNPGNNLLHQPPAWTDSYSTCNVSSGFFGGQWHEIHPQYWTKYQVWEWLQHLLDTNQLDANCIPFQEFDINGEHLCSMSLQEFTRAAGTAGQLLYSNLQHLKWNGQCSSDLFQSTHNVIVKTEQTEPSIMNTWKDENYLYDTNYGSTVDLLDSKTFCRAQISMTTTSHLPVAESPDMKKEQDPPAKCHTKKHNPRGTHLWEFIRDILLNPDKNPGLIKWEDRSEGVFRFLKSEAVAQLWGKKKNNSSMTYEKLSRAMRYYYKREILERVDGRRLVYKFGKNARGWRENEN
Outline: as §1

SPI1 = SPI1 (Homo sapiens, UniProt P17947 1-270); settings: protein: recombinant; tags: N-terminal GST; dsDNA, one strand shown
Outline: as §1

SPIB = SPIB (Homo sapiens, UniProt Q01892 1-262); settings: protein: recombinant; tags: N-terminal GST; dsDNA, one strand shown
Outline: as §1

ELK3 = target: T6, ELK3 (Homo sapiens, UniProt P41970 1-407); settings: protein: recombinant; tags: N-terminal GST; dsDNA, one strand shown
T6 sequence: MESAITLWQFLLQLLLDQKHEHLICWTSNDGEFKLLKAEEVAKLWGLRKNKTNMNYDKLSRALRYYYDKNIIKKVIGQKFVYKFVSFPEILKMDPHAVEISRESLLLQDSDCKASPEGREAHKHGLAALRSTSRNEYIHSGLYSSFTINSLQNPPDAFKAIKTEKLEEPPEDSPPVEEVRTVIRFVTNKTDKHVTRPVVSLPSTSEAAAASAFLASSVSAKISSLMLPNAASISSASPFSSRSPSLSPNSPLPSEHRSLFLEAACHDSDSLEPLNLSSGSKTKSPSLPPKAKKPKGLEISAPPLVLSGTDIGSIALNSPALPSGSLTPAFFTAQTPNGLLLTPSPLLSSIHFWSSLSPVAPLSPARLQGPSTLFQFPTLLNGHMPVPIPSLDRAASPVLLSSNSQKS
Outline: as §1

FEV = target: T7, FEV (Homo sapiens, UniProt Q99581 1-238); settings: protein: recombinant; tags: N-terminal GST; dsDNA, one strand shown
T7 sequence: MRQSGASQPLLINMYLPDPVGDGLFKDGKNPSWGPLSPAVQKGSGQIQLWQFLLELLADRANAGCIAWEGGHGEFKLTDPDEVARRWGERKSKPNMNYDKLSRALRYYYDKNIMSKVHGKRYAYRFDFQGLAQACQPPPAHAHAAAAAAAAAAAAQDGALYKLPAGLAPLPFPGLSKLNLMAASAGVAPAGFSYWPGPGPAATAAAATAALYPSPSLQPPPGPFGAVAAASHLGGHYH
Outline: as §1

ETV5 = ETV5 (Homo sapiens, UniProt P41161 1-510); settings: protein: recombinant; tags: N-terminal GST; dsDNA, one strand shown
Outline: as §1

HSF1 = HSF1 (Homo sapiens, UniProt Q00613 1-529); settings: protein: recombinant; tags: N-terminal GST; chain copies: 3; dsDNA, one strand shown
Outline: as §1

SPIC = target: T8, SPIC (Homo sapiens, UniProt Q8N5J4 1-248); settings: protein: recombinant; tags: N-terminal GST; dsDNA, one strand shown
T8 sequence: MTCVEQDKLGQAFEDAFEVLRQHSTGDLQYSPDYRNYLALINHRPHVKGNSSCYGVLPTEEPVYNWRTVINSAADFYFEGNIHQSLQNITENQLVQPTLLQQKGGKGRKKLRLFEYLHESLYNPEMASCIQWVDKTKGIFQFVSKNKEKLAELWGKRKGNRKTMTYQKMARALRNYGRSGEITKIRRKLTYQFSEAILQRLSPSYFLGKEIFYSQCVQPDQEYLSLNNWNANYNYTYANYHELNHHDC
Outline: as §1

ELF4 = ELF4 (Homo sapiens, UniProt Q99607 1-663); settings: protein: recombinant; tags: N-terminal GST; dsDNA, one strand shown
Outline: as §1

ELK4 = target: T9, ELK4 (Homo sapiens, UniProt P28324-2 1-405); settings: protein: recombinant; tags: N-terminal GST; dsDNA, one strand shown
T9 sequence: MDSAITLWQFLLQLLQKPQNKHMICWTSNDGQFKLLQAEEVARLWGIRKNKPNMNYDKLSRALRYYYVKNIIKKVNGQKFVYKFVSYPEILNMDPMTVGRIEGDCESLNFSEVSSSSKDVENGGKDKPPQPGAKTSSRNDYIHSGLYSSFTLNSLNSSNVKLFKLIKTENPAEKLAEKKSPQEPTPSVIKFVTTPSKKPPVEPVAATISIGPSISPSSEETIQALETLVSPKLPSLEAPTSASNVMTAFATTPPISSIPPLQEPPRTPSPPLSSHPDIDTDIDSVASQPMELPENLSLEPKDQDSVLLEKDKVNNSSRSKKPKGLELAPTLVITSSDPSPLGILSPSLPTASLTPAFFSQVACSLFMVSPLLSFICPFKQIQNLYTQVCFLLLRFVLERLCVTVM
Outline: as §1

ELF3 = target: T10, ELF3 (Homo sapiens, UniProt P78545 1-371); settings: protein: recombinant; tags: N-terminal GST; dsDNA, one strand shown
T10 sequence: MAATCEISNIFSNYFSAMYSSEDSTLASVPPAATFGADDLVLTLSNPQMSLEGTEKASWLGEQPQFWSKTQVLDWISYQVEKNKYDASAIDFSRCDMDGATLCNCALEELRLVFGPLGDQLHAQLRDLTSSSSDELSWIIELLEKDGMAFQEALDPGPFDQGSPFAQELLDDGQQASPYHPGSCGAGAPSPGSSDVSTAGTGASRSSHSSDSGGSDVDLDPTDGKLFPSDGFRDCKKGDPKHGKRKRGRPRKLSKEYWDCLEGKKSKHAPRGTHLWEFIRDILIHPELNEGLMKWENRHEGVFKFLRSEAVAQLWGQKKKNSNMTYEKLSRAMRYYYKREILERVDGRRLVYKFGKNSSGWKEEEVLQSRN
Outline: as §1

CRX = CRX (Homo sapiens, UniProt O43186 1-299); settings: protein: recombinant; tags: N-terminal GST; dsDNA, one strand shown
Outline: as §1

ETV1 = ETV1 (Homo sapiens, UniProt P50549 1-477); settings: protein: recombinant; tags: N-terminal GST; dsDNA, one strand shown
Outline: as §1

Chain of ELF4 (Q99607 whole entry): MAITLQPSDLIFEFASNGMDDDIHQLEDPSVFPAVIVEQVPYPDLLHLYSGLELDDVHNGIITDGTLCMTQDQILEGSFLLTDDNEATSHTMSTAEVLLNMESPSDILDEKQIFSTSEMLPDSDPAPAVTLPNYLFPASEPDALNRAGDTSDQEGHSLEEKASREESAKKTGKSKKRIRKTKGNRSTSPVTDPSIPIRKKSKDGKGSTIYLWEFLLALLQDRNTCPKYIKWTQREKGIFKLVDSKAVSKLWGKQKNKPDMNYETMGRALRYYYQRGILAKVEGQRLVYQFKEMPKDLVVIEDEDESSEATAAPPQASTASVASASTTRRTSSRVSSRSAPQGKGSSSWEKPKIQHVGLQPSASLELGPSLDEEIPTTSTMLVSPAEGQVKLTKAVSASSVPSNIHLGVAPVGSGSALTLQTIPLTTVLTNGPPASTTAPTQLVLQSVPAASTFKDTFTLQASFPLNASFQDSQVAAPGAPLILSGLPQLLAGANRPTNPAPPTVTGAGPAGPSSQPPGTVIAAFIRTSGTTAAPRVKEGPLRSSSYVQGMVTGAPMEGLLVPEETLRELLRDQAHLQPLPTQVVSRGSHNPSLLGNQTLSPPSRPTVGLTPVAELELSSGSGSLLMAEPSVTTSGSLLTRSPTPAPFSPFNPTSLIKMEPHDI
Chain of HSF1 (Q00613 whole entry): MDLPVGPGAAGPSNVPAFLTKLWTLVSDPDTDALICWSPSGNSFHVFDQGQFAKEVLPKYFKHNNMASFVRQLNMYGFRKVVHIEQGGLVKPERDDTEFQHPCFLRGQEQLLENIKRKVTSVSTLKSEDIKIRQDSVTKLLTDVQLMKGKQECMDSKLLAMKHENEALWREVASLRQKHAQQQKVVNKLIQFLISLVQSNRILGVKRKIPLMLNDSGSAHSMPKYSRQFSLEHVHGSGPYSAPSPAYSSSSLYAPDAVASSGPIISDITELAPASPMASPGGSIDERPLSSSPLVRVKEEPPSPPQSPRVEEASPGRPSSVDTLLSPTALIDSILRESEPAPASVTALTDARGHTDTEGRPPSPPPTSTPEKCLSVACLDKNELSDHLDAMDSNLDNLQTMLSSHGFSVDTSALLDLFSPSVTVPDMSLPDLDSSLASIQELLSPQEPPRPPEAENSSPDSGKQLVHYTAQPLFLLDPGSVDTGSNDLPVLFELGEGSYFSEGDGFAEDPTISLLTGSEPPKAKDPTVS
Chain of CRX (O43186 whole entry): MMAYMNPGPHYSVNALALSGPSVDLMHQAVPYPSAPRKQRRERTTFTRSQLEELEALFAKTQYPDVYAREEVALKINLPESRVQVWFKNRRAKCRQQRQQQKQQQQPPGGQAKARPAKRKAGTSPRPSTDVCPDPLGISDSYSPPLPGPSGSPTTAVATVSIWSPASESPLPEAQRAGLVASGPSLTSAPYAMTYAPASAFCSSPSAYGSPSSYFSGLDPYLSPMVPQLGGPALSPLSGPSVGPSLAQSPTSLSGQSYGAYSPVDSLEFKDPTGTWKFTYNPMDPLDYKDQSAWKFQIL
Chain of ETV5 (P41161 whole entry): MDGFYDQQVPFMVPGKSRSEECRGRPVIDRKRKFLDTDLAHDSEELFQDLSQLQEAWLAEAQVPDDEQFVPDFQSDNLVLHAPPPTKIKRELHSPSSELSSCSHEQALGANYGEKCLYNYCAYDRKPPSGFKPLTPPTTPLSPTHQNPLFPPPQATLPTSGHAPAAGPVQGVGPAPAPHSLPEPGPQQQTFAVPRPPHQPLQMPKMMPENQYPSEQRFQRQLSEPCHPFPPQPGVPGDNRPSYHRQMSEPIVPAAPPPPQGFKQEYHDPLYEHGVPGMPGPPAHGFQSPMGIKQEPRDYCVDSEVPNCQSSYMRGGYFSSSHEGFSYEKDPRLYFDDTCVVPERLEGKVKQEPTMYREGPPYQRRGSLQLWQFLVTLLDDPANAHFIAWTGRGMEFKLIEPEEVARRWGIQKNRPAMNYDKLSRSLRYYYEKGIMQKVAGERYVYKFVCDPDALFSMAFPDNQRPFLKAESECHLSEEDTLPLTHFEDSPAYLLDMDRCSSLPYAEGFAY
Chain of ETV1 (P50549 whole entry): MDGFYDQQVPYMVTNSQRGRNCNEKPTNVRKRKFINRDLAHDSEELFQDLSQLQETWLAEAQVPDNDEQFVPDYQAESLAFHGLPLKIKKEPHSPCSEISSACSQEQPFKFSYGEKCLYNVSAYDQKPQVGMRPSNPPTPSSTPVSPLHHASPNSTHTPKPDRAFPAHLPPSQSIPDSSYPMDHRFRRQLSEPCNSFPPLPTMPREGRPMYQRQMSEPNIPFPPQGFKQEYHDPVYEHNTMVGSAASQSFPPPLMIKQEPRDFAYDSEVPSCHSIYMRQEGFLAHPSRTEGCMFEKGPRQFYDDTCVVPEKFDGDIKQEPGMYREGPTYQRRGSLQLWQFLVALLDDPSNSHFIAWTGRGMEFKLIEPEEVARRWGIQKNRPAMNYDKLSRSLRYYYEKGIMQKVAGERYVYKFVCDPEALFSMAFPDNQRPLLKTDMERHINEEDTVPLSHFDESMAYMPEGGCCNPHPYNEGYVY
Chain of SPIB (Q01892 whole entry): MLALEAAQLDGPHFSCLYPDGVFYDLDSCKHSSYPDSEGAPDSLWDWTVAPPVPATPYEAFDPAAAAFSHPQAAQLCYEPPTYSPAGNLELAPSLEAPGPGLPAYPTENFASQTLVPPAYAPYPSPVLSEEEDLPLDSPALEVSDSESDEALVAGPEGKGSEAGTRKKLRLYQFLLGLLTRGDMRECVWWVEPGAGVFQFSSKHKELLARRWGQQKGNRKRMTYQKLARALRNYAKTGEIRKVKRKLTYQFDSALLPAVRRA
Chain of ELF1 (P32519 whole entry): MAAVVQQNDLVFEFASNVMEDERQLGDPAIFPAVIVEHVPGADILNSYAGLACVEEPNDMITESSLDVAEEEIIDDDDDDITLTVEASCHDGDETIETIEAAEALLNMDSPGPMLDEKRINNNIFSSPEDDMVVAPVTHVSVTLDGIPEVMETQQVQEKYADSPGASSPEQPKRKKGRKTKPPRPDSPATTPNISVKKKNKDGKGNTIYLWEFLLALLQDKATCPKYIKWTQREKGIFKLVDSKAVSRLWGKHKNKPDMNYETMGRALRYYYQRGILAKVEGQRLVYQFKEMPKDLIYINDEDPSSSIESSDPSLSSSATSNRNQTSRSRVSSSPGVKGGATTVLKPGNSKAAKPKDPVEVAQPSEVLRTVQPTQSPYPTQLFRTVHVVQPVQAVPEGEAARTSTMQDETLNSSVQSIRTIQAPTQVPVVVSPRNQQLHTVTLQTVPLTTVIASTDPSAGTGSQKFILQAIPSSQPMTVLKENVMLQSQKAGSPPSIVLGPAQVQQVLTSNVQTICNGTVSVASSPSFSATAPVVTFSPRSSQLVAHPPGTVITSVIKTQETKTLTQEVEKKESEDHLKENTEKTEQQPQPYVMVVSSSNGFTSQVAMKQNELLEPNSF

GGTACT was tested, and the binding signal (FLI1) was 1.25 fold enrichment (6-mer frequency, TF over GST control), the binding signal (ELK1) was 1.21 fold enrichment (6-mer frequency, TF over GST control) and the binding signal (GABPA) was 1.31 fold enrichment (6-mer frequency, TF over GST control). The binding signal (ERG) was 1.24 fold enrichment (6-mer frequency, TF over GST control), the binding signal (ELF1) was 1.32 fold enrichment (6-mer frequency, TF over GST control) and the binding signal (EHF) was 1.25 fold enrichment (6-mer frequency, TF over GST control). The binding signal (SPI1) was 1.19 fold enrichment (6-mer frequency, TF over GST control), the binding signal (SPIB) was 1.15 fold enrichment (6-mer frequency, TF over GST control) and the binding signal (ELK3) was 1.35 fold enrichment (6-mer frequency, TF over GST control). The binding signal (FEV) was 1.28 fold enrichment (6-mer frequency, TF over GST control), the binding signal (ETV5) was 1.39 fold enrichment (6-mer frequency, TF over GST control) and the binding signal (HSF1) was 1.05 fold enrichment (6-mer frequency, TF over GST control). For the same sequence, the binding signal (SPIC) was 1.24 fold enrichment (6-mer frequency, TF over GST control), the binding signal (ELF4) was 1.24 fold enrichment (6-mer frequency, TF over GST control) and the binding signal (ELK4) was 1.19 fold enrichment (6-mer frequency, TF over GST control). For the same sequence, the binding signal (ELF3) was 1.03 fold enrichment (6-mer frequency, TF over GST control), the binding signal (CRX) was 1.05 fold enrichment (6-mer frequency, TF over GST control) and the binding signal (ETV1) was 1.26 fold enrichment (6-mer frequency, TF over GST control).
